Results as given in PMC7819943, “Rice protein-binding microarrays: a tool to detect cis-acting elements near promoter regions in rice”.
In all, about 68,000 sequences were measured (“fluorescence intensity (a.u.)”: median about 9,100, highest 2% from about 16,000 on). The sample holds the highest values, similar sequences and a random draw of the others, so the mix is not that of the screen.

What follows are sequences tested against OsWRKY34 (Oryza sativa, UniProt Q0JBA9 1-250) (assay: protein-binding microarray (RPBM); PBS, 2% BSA, 51.3 ng/ul salmon testes DNA, 50 uM zinc acetate, 200 nM TF, 25 C, 1 h; high values mean tight binding). Details: protein: recombinant; tags: N-terminal polyhistidine and DsRed monomer fusion (pET32a); label: CyDye5-dUTP incorporated in the synthesized complementary strand; 3' TTTTT single-stranded linker to array surface; dsDNA, one strand shown.
In short: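 Transcription factors were made in E. coli BL21-CodonPlus as N-terminal fusions to a polyhistidine tag and DsRed, then purified on Ni–NTA. After primer extension with Cy5-dUTP and blocking with 2% BSA, a custom Agilent array was exposed for 1 h at 25 °C to 200 nM protein in PBS, 2% BSA, salmon testes DNA and 50 µM zinc acetate. Washed arrays were scanned on an Axon 4000B, and the binding signal is per-feature fluorescence intensity in arbitrary units.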

Chain of OsWRKY34 (Q0JBA9 entry or part of it): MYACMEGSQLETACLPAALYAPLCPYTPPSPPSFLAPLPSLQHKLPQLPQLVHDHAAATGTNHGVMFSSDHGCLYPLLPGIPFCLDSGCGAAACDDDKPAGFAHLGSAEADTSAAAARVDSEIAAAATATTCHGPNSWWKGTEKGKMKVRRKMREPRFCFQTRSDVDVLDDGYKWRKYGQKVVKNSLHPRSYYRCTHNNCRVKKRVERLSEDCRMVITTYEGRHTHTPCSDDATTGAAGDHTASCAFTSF

| Sequence | binding signal |
| --- | --- |
| GTATTTTAAGCATATTTTTTCGTTTTTTATATTTGTAAAACGGAGTCACCTAGTGCAG | 11000 fluorescence intensity (a.u.) |
| GGGTTGAGATGGGAGTAGAGGGGAGTGAGGTGGAAGAAGACGGAGTCACCTAGTGCAG | 8360 fluorescence intensity (a.u.) |
| TTTCATTTCACTCGCTGGCATTTCATCTCCTTGACCTATCCGGAGTCACCTAGTGCAG | 9400 fluorescence intensity (a.u.) |
| CCGTTTCAAAATATTTGACACCGTTGACTTTTTAGTACGTCGGAGTCACCTAGTGCAG | 26800 fluorescence intensity (a.u.) |
| GAGATGCGGCACGGTTGGCTTGTTGACTTTTTCCGGCCCGCGGAGTCACCTAGTGCAG | 17500 fluorescence intensity (a.u.) |
| GACCTTTACTTTTTCATCCTACCTAAATGCATATTCCAATCGGAGTCACCTAGTGCAG | 9320 fluorescence intensity (a.u.) |
| TATTCCCAGCTGGTAACTCTATCCATTGACGGCTGTGTTTCGGAGTCACCTAGTGCAG | 9650 fluorescence intensity (a.u.) |
| GGGGTTAGTTGTCCGTTTTGCATAGTTGGGGATAAAAAATCGGAGTCACCTAGTGCAG | 18500 fluorescence intensity (a.u.) |
| TTCATCCCCTAACCCTTTCTTTGTTCATCTTGTTCTTCCTCGGAGTCACCTAGTGCAG | 9970 fluorescence intensity (a.u.) |
| GGTGGTGGTGGTGGTGGTGGTGGTGTAGGAGGAGGAGGAGCGGAGTCACCTAGTGCAG | 27600 fluorescence intensity (a.u.) |
| CTACACTCCTAATCTCTCTCTCTTTCTCGAGTGGAATCCACGGAGTCACCTAGTGCAG | 8970 fluorescence intensity (a.u.) |
| GGATTGCCGGTTTTTGGTGTCCTTTTCGCATCAGCTTTAGCGGAGTCACCTAGTGCAG | 9120 fluorescence intensity (a.u.) |
| AATCTCGTTCCTTGCTGTTGTGACTAGTATCGTTGCCTACCGGAGTCACCTAGTGCAG | 10500 fluorescence intensity (a.u.) |
| CGTTCATTCCGCATCCAATGGCAGCACTGGTTCCTAGCTTCGGAGTCACCTAGTGCAG | 8110 fluorescence intensity (a.u.) |
| ATCCCCGTGTTCTCCCCACACAAACCTTCGCGCCGCCCATCGGAGTCACCTAGTGCAG | 9540 fluorescence intensity (a.u.) |
| GTGGGGCCCACCTGTCGGGGCGGTTGATGGGCTCTTCTAGCGGAGTCACCTAGTGCAG | 8370 fluorescence intensity (a.u.) |
| GTAAGTGTGTGTTCAGTGATGGCTATCGGTGGGTGGGTGGCGGAGTCACCTAGTGCAG | 16600 fluorescence intensity (a.u.) |
| TAGGGAGGGTTGTGGGGAGGGGAGCTGTGGCCGCAATGTCCGGAGTCACCTAGTGCAG | 19400 fluorescence intensity (a.u.) |
| ATCGGCGCCGTCGACCGCGACCACCCTGCCGCCGAGCGCCCGGAGTCACCTAGTGCAG | 10300 fluorescence intensity (a.u.) |
| CACTCCGCTGCCGCCCGCCGGAAGGGGAGGGGAGGAGGGGCGGAGTCACCTAGTGCAG | 11700 fluorescence intensity (a.u.) |
| ACAGGAGAGTGATTACTTTTGCATTATTAATTGATGTTGTCGGAGTCACCTAGTGCAG | 8400 fluorescence intensity (a.u.) |

| Sequence | binding signal |
| --- | --- |
| GTTTTTTTTTTTCCTTTCACTTCCTTCCTGGGCTTTATTTCGGAGTCACCTAGTGCAG | 17300 fluorescence intensity (a.u.) |
| GCGCGGCGGCGGTGGGGTGGTAGTGGTGGTGGGTGGAATGCGGAGTCACCTAGTGCAG | 13500 fluorescence intensity (a.u.) |
| TGCTTGTACAGTTTCCGGTTTCTTTGCCATTTCGTTTACACGGAGTCACCTAGTGCAG | 20000 fluorescence intensity (a.u.) |
| ATACTCCCTCCGTTTCAAAATGTTTGACATCGTTGACTTTCGGAGTCACCTAGTGCAG | 9980 fluorescence intensity (a.u.) |
| GGTCCGGCGGAAGTAGGGGCGGAAGTGCGGGCGGGAGATGCGGAGTCACCTAGTGCAG | 9700 fluorescence intensity (a.u.) |
| ACCCTAGCCACCCCGCGTCGCCCGCCTCGGCGCGCCCAAACGGAGTCACCTAGTGCAG | 9260 fluorescence intensity (a.u.) |
| CTCCTTTTGCGCTGCTTCTCCTCGCCGCCACCGTGTAGCGCGGAGTCACCTAGTGCAG | 8230 fluorescence intensity (a.u.) |
| AACTCTAATTTACTGTTGGTTGGTGCAATATCAGATGGATCGGAGTCACCTAGTGCAG | 8900 fluorescence intensity (a.u.) |
| GCGGTGGAGGCGGTGGCGGTGGTGGCGGTGGTGGAGGATGCGGAGTCACCTAGTGCAG | 21200 fluorescence intensity (a.u.) |
| CTCCGCCGCCACGCTCGCCCGCTGTTTGCTCCGTCCGCAGCGGAGTCACCTAGTGCAG | 8350 fluorescence intensity (a.u.) |
| AATTCTCGTCTTCTCGGAGGTTTCTGAGGGGAGGGAGAGGCGGAGTCACCTAGTGCAG | 8480 fluorescence intensity (a.u.) |
| CACGTCACCTGCATATGCCCTTCTTCCTCGCCGGCCACACCGGAGTCACCTAGTGCAG | 11000 fluorescence intensity (a.u.) |
| CATATCAGTGGTTAACTGTGCTGTCTCAGTTGATCTCCCGCGGAGTCACCTAGTGCAG | 8360 fluorescence intensity (a.u.) |
| GGTGTGTGCTGGCTATTTGTCAAAGATTATGTGGGTTTTTCGGAGTCACCTAGTGCAG | 10400 fluorescence intensity (a.u.) |
| GGGTTACGGCTGCAAGCTTGTTCTCTCCAGATGGGGAGTTCGGAGTCACCTAGTGCAG | 10400 fluorescence intensity (a.u.) |
| TCTACACAATTCAAAATCCGGCCCTGTTTATTTTGTACTACGGAGTCACCTAGTGCAG | 8420 fluorescence intensity (a.u.) |
| CAACCTCACCTACTTCCACTTCCTCGACACCAACGGCGTCCGGAGTCACCTAGTGCAG | 9590 fluorescence intensity (a.u.) |
| TAGAGGTGGGCGGTAGGGGCTATTTCTGCAATTTTTTGGTCGGAGTCACCTAGTGCAG | 9680 fluorescence intensity (a.u.) |
| TTGGGGTTGGCGGGAATTAGGGTTTCGTTGGTGGGGTTTTCGGAGTCACCTAGTGCAG | 25900 fluorescence intensity (a.u.) |
| TAAAGCTTTATATAGCTGGCCCGCTGACTTTTTTATATATCGGAGTCACCTAGTGCAG | 9020 fluorescence intensity (a.u.) |
| ACTTTTTAGTGCGTATTTGACTATTCGTCTTATTTAAAAACGGAGTCACCTAGTGCAG | 9800 fluorescence intensity (a.u.) |
